ALR inh: human ALR oxidase inhibition via reduced H2O2; P55789; purified ALR, DTT oxidation, H2O2 HRP-luminol luminescence; inhibition, % (test concentration not listed); hit rate 3.8% among 290,000; AID 485317;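 active means mean replicate inhibition above about 79%, with every replicate also reaching it, limit read from the data; inconclusive means only one of the two criteria met; inactive means mean below limit and not every replicate reaching it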
Rce1 inhib: yeast Ras-converting enzyme inhibition | Q03530 | yeast membranes, quenched prenylated peptide cleavage fluorescence | calls only | hit rate 0.27% among 290,000 | AID 2563;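 active means fall in fluorescence gain of 50% or more versus controls, with final raw signal at or below 3038400; inconclusive means same 50% fall but final raw signal above 3038400; inactive means fall in fluorescence gain under 50%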
Efflux pump mplx: inhibitors of Candida antifungal efflux pumps expressed in yeast. inhibition, % at 10 µM. S. cerevisiae Candida pump triplex, Nile Red efflux. hit rate 0.44% among 330,000. AID 485275;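 active means plate passing quality check with inhibition over a set limit, or well fluorescence over plate mean plus 4 SD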;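 further: Nile Red retained in pooled yeast measured as flow cytometry median fluorescence; higher means more Nile Red kept so more efflux inhibition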
Rtt109 Vps75: C. albicans Rtt109 histone acetyltransferase inhibition; purified Rtt109/Vps75, ThioGlo CoA-SH fluorescence, 4 h; inhibition, % at 34.9 µM; hit rate 0.16% among 330,000; AID 540336;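 active means inhibition of at least 50% in every replicate; inconclusive means best replicate reaches 50% inhibition but some replicates fall short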
HDAC3 inhib: human HDAC3 inhibition. O15379. recombinant HDAC3, fluorogenic peptide/trypsin coupled, fluorescence. inhibition, % at 8.3 µM. hit rate 0.15% among 320,000; in the data active means inhibition above about 26%, passing the limit was not always enough; inconclusive means no clear call, values can overlap the other calls
Target sequence (O15379 whole entry, looked up): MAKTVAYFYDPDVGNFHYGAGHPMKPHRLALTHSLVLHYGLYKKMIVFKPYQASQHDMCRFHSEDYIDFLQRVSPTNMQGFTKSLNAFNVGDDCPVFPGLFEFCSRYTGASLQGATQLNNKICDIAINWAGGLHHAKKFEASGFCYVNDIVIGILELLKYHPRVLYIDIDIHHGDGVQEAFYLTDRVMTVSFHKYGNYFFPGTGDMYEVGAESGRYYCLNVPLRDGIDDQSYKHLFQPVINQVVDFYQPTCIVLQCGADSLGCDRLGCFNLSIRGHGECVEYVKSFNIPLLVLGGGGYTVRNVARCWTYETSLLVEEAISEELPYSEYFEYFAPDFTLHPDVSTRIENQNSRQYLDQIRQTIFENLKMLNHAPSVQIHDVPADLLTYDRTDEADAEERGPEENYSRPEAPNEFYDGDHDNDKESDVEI
GRK2 aptamer HTS: blocks RNA aptamer binding to human GRK2; inhibition of aptamer binding, % at 10 µM; hit rate 0.59% among 330,000; P25098; bead flow cytometry, FAM-aptamer displacement from GRK2; AID 488847;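 active means inhibition of aptamer binding above 40%, roughly 3 SD of noise, on plates passing a quality check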;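 further: median bead fluorescence of bound FAM aptamer so fluorescent compounds give negative values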
A number is an active result; - = inactive; ? = inconclusive; . = no result shown; + = active, no number. In the library only some 4.5% were active in any assay of this set; here they are far more common.

SMILES	ALR inh	Rce1 inhib	Efflux pump mplx	Rtt109 Vps75	HDAC3 inhib	GRK2 aptamer HTS
CCOC(=O)C(=NC(C)CC)NNc1ccc(Br)cc1 (stereo not drawn)	99	-	-	-	-	-
Cn1c(=O)c2c(nc(NC3CCCCC3)n2CC(=O)C23CC4CC(CC(C4)C2)C3)n(C)c1=O	-	-	-	56.5	-	-
Cc1ccc(NC(=O)CN(c2ccc3c(c2)OCO3)S(=O)(=O)c2c(C)n[nH]c2C)cc1	90	-	-	-	-	-
COc1ccc(S(=O)(=O)NCC(=O)NCCc2ccc(OC)c(OC)c2)cc1	-	-	-	.	-	-
O=C(C1CCN(S(=O)(=O)c2cccc3cccnc23)CC1)N1CCN(C2CCCC2)CC1	82	-	-	-	-	-
CCn1c(SCC(=O)N2CCN(c3ccc(F)cc3)CC2)nc2ccccc2c1=O	-	-	-	-	-	-
COc1ccc(C(=O)C2CCCN(Cc3cnc(N4CCOCC4)s3)C2)c(OC)c1 (stereo not drawn)	-	-	-	-	-	-
CCOCCCNC(=O)c1ccc(-n2c(=S)[nH]c3ccccc3c2=O)cc1	84	-	-	-	-	-
COc1cccc(CN2CCN(Cc3ccco3)CC2)c1	-	-	-	-	-	-
CCOc1ccc(-c2nnc(SCC(=O)N3CCN(c4ccccc4)CC3)o2)cc1	-	-	-	-	-	-
CCN(CCCNC(=O)C1CCN(S(=O)(=O)N2CCC3(CC2)OCCO3)CC1)c1ccccc1	99	-	-	-	-	-
Cc1ccc(N2C(=O)c3ccc(C(=O)O)cc3C2=O)cc1C	95	-	-	.	-	-
CCOC(=O)C1(Cc2cccc(F)c2)CCN(C(=O)c2ccoc2C)CC1	-	-	-	-	-	-
CCc1nc(SCC(=O)Nc2ccc(N(C)C)cc2)n[nH]1	98	-	-	-	-	-
O=C(CN1C(=O)/C(=C2/SC(=S)N(CCS(=O)(=O)O)C2=O)c2ccccc21)Nc1cccc(Br)c1	-	.	-	-	-	-
Cc1c(NC(=O)CN2C(=O)C3C4C=CC(C4)C3C2=O)c(=O)n(-c2ccccc2)n1C (stereo not drawn)	-	-	-	-	-	-
COc1cc(OC)cc(C(=O)N2CCN=C2SCc2cccnc2)c1	100	-	-	-	-	-
CCOC(=O)/C=C1\SCC(=O)N1CC(=O)NCCc1ccc(F)cc1	-	-	-	-	-	-
COCCN(CC(=O)Nc1cccc(C)c1C)C(=O)c1cc(-c2ccncc2)nc2ccccc12	-	.	-	-	-	-
O=C(CN1CCN(c2ccccc2O)CC1)NCCCc1ccccc1	99	-	-	-	-	-
COc1ccc(C2CC(=O)C(C=NCCO)=C(O)C2)cc1 (stereo not drawn)	-	-	-	54.2	-	-
Brc1ccc2nc(-c3cccs3)c(NCC3CCCO3)n2c1 (stereo not drawn)	98.3	-	-	-	-	-
COc1ccc2oc(=N)c(C(=O)Nc3ccccc3Cl)cc2c1	-	-	-	-	-	-
O=C(CSc1ccccn1)N1CCCC(Nc2ccc(F)c(F)c2)C1 (stereo not drawn)	-	-	-	-	-	-
Cc1cc(C)c2nc(-c3ccccn3)cc(C(=O)NCc3ccco3)c2c1	89.1	-	-	-	-	-
SMILES	ALR inh	Rce1 inhib	Efflux pump mplx	Rtt109 Vps75	HDAC3 inhib	GRK2 aptamer HTS
Cn1nnnc1SCC(=O)NCc1cc([N+](=O)[O-])ccc1O	-	.	-	-	-	-
COc1ccc(NC2CCCN(C(=O)CCN3CCCO3)C2)cc1 (stereo not drawn)	96	-	-	-	-	-
O=C(Nc1ccccc1)c1ccc(Br)c(S(=O)(=O)Nc2ccccn2)c1	-	-	-	-	?	-
COc1ccc(/C=C/CN2CCCC(C(=O)c3ccc(OC)c(F)c3)C2)cc1 (stereo not drawn)	-	-	-	-	-	-
CN(C)S(=O)(=O)c1ccc2nc(NC(=O)c3cccs3)sc2c1	86	-	-	-	-	-
CCCn1c(=O)c(C#N)cn(C2CC2)c1=O	-	-	-	-	-	-
COc1ccc2[nH]c3c(c2c1)CCN1C(=O)C(CC(=O)NCC24CC5CC(CC(C5)C2)C4)C[C@H](C(=O)N2CCCCC2)[C@@]31C (stereo partly drawn)	.	.	-	-	.	-
COc1ccc(C2N=C(c3ccccc3)NO2)cc1OC (stereo not drawn)	-	-	-	-	-	-
O=C(c1nc[nH]c1C(=O)N1CCN(c2ccccc2)CC1)N1CCN(c2ccccc2)CC1	93	.	-	-	-	-
Brc1cccc(CSc2nnc(-c3ccncc3)o2)c1	-	-	-	-	-	-
O=C(/C=C/c1ccccc1)OCC(=O)c1c[nH]c2ccccc12	-	.	-	-	-	-
O=C(O)CNc1ccccc1C(=O)O	-	+	-	-	-	-

Bioassay records deposited in PubChem BioAssay by several laboratories.
